Results taken from PubChem BioAssay (NCI).
This is part of a sample that, as a whole, favours compounds with a hit. Of some 79,000 tested, about 15% had one in any assay. Cut-off read from the data, not from the text of the source: active = growth inhibition above about 70%; inactive = the rest.

Legend:
[1] = NCI Yeast Anticancer Drug Screen. Data for the rad50 strain (AID 155);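 note: 0% = growth of vehicle-only cultures of the same strain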; details: S. cerevisiae rad50 strain growth inhibition; at 50.0 µM; hits give high values
Method in brief: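 Relative growth inhibition (compound vs vehicle) was measured in yeast with a defined repair-gene alteration.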

[2] = NCI Yeast Anticancer Drug Screen. Data for the mec2-1 strain (AID 157); details: S. cerevisiae mec2-1 strain, at 50.0 µM, hits give high values
Method in brief: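 Mutant yeast (mec2-1) grown with compound; growth inhibition relative to vehicle control reported.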

[3] = NCI Yeast Anticancer Drug Screen. Data for the sgs1 mgt1 strain (AID 161);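 note: 0% = growth of cultures given vehicle only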; details: S. cerevisiae sgs1 mgt1 strain, at 50.0 µM, hits give high values
Method in brief: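 Compounds are added to genetically altered yeast, and growth is compared with cultures given vehicle alone to give percent inhibition.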

[4] = NCI Yeast Anticancer Drug Screen. Data for the cln2 rad14 strain (AID 165);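 note: 0% = growth equal to vehicle treated cultures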; details: S. cerevisiae cln2 rad14 strain, at 50.0 µM, hits give high values
Method in brief: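 Readout is yeast growth inhibition versus vehicle-treated controls, using a strain with cln2 and rad14 alterations exposed to compound.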

[5] = NCI Yeast Anticancer Drug Screen. Data for the bub3 strain (AID 167); details: S. cerevisiae bub3 mutant strain, at 50.0 µM, hits give high values
Method in brief: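 Screening used yeast with an engineered genetic alteration affecting cell cycle control. Compound-exposed cultures were compared with vehicle cultures, and reduced growth was taken as inhibition.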

[6] = NCI Yeast Anticancer Drug Screen. Data for the mlh1 rad18 strain (AID 175); details: S. cerevisiae mlh1 rad18 strain growth inhibition; at 50.0 µM; hits give high values
Method in brief: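 Genetically defined yeast (DNA repair-deficient) exposed to compounds; growth inhibition determined relative to vehicle.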

Measured: growth inhibition

NNc1ncnc2c1ncn2C1OC(CO)C(O)C1O (stereo not drawn)
inactive: [1] -9.85% | [2] -12.8% | [3] 0.15% | [4] -21.9% | [5] 1.45% | [6] -15.2%

O=C(OCC1CCCO1)c1ccc([N+](=O)[O-])cc1 (stereo not drawn)
inactive: [1] 2.05% | [2] 21.6% | [3] 12.9% | [4] 9.7% | [5] 30.9% | [6] 12.3%

CC(c1ccccc1)N1C(=O)CSC1=S (stereo not drawn)
inactive: [1] 37.1% | [2] 30.5% | [3] 22.8% | [4] 35.8% | [5] 53.6% | [6] 52.1%

COC1OC(COC(C)=O)C(OC(C)=O)C(OC(C)=O)C1OC(C)=O (stereo not drawn)
inactive: [1] 10.7% | [2] 3.05% | [3] 47.2% | [4] -28.6% | [5] 2.05% | [6] 13.2%

COC(=O)Cc1cc(COC(C)=O)ccc1C
inactive: [1] 0.05% | [2] 0% | [3] -0.7% | [4] -57% | [5] -17.2% | [6] -7.8%

COc1ccc(/C=C\C(=O)/C=C/c2ccc(OC)cc2)cc1
inactive: [1] -11.9% | [2] 7.05% | [3] 1.5% | [4] -14.4% | [5] -3.35% | [6] 0%

O=S(=O)(O)c1ccc(O)c(C2CCCCC2)c1
inactive: [1] -7.1% | [2] -8.4% | [3] -21.1% | [4] -23.2% | [5] -12.2% | [6] 31.4%

CCC(/C=C\C(C)=O)CC
inactive: [1] -28.3% | [2] -25.2% | [3] -27.6% | [4] 5.35% | [5] -10.6% | [6] -12.8%

Nc1nc(Cl)cc(Cl)n1
inactive: [1] 6.65% | [2] 3.15% | [3] 0% | [4] 5.05% | [5] 2.85% | [6] 3.25%

CCOC(=O)c1ccc(C(C)(C)C)cc1
inactive: [1] 20.4% | [2] -6.65% | [3] 2.5% | [4] -45.5% | [5] 0.4% | [6] 6.5%

O=C(CC(CC(=O)c1ccccc1)c1ccccn1)c1ccccc1
inactive: [1] -16.6% | [2] -20.2% | [3] -28.1% | [4] -33% | [5] 4.65% | [6] -42.1%

COc1cccc(C(=O)NNC(=O)c2cccc3ccccc23)c1
inactive: [1] -47.2% | [2] -59.1% | [3] -26.8% | [4] -10.4% | [5] -34.2% | [6] -20.9%

Cn1/c(=N\N=C\c2ccccc2OCCO)sc2ccccc21
inactive: [1] -2.7% | [2] 17.9% | [3] 18.8% | [4] 9.7% | [5] 26.4% | [6] 4.3%

CCOC(=O)c1c(C)[nH]c(C)c1C=O
inactive: [1] 16.6% | [2] -0.05% | [3] 3.15% | [4] -1.15% | [5] 52.5% | [6] 3.9%

CC(=O)N=c1ccc2nc3c(cc(N)c4ccccc43)oc-2c1
inactive: [1] 25.4% | [2] 13.2% | [3] 27.6% | [4] 20.9% | [5] 40.5% | [6] 33.8%

O=c1n(CC2CO2)c(=O)n(CC2CO2)n1CC1CO1 (stereo not drawn)
inactive: [1] 16.9% | [2] -5.75% | [3] 1.05% | [4] 8.35% | [5] -26.7% | [6] -8.8%

Nc1cccc2cccc(O)c12
inactive: [1] 40.1% | [2] 18.7% | [3] -17.5% | [4] -10.8% | [5] 41.4% | [6] 43.5%

C1C[S+]2CC[S+]1CC2
inactive: [1] 3.5% | [2] 28.9% | [3] 24.3% | [4] -5.95% | [5] 19.2% | [6] 28.2%

Cc1cc(Nc2ccc3c(c2)OCO3)c2cc3c(cc2n1)OCO3
inactive: [1] 10.6% | [2] -9.15% | [3] -14.9% | [4] 3.8% | [5] -0.5% | [6] -42.1%

C=CCS(C)(=O)=O
inactive: [1] -13.8% | [2] -18.6% | [3] -11.8% | [4] 5.7% | [5] -0.8% | [6] -3.65%

Clc1ccc(/C=C/c2ccccn2)cc1
inactive: [1] 21.1% | [2] 2.05% | [3] 9.3% | [4] -16.2% | [5] 7.5% | [6] 28.4%

COc1cc(C(=O)NC(=S)NCc2ccncc2)cc(OC)c1OC
inactive: [1] 9.6% | [2] 4.75% | [3] -4.65% | [4] -11.2% | [5] 34.2% | [6] 19.7%

CSc1nc2[nH]ncc2c(=O)[nH]1
inactive: [1] -19.8% | [2] 5.85% | [3] 15.4% | [4] -40.6% | [5] -3.05% | [6] -6.15%

c1ccc(-c2ccc3ccccc3c2)cc1
inactive: [1] 7.35% | [2] -6.65% | [3] -3.3% | [4] -2.65% | [5] -0.8% | [6] -14.2%

O=S(=O)(c1ccc(NC(=S)NCc2cccnc2)cc1)N1CCCCC1
inactive: [1] 21.9% | [2] 11.9% | [3] 23.9% | [4] 1.8% | [5] 36.4% | [6] 22.2%

Cc1nc(C)c(C(=O)O)cc1C(=O)O
inactive: [1] -8.9% | [2] -17.8% | [3] 9.15% | [4] 2.85% | [5] 21.4% | [6] 4%

C=CC(C)C(C)(C)O (stereo not drawn)
inactive: [1] -3.2% | [2] -43.5% | [3] -1% | [4] 4.25% | [5] -13.5% | [6] -2.4%

CC1CCC(C)(C)c2ccccc21 (stereo not drawn)
inactive: [1] 2.65% | [2] -7.25% | [3] -2.5% | [4] -2.5% | [5] -7.75% | [6] 2.3%

O=C(CCCl)OCCOc1ccccc1
inactive: [1] -9.85% | [2] 4.3% | [3] -15.1% | [4] 21.9% | [5] -18.5% | [6] 6.55%

CC(=O)/C(C)=N\OC(=O)Nc1ccccc1
inactive: [1] 1.2% | [2] -8.2% | [3] -2.65% | [4] -7% | [5] 9.4% | [6] -9.95%

O=C(OC1CCCC1)c1ccccc1Cl
inactive: [1] 23.9% | [2] 8.75% | [3] 3.75% | [4] -21.7% | [5] -2.3% | [6] 23.2%

O=S(=O)(O)C(C(I)I)S(=O)(=O)O
inactive: [1] -0.15% | [2] -19.8% | [3] -3.35% | [4] -34.5% | [5] -6.85% | [6] -7.6%

CC(C)N(CCCC#N)C(C)C
inactive: [1] 9.9% | [2] -11.6% | [3] -5.25% | [4] 10.4% | [5] -17.2% | [6] 8.05%

CCCC(=O)CC(=O)c1ccccc1
inactive: [1] 7.75% | [2] 10.4% | [3] -3.75% | [4] -13.6% | [5] 5.85% | [6] 4.4%

O=C(NCc1ccco1)Nc1cccc2c(NC(=O)NCc3ccco3)cccc12
inactive: [1] 2.15% | [2] -13.5% | [3] 2.6% | [4] 25.8% | [5] 2.05% | [6] 4.85%

O=C(Nc1ccccc1)c1ccco1
inactive: [1] 12.3% | [2] 33.2% | [3] 13.8% | [4] -0.6% | [5] -1.55% | [6] 11.2%

Cc1ccc(NCN2C(=O)c3ccccc3C2=O)c(C)n1
inactive: [1] 4.7% | [2] -28.4% | [3] 8.05% | [4] 11.3% | [5] 7% | [6] -0.65%

CCNC(=O)OCCc1c2ccccc2nc2ccccc12
inactive: [1] 51.4% | [2] 36.5% | [3] 42.4% | [4] 36.1% | [5] 12.7% | [6] 54.2%
